Results from the supplement of paper PMC11732987, “Enantioselective OTUD7B fragment discovery through chemoproteomics screening and high-throughput optimisation” (Communications Chemistry, 2025).

Tests used:
Experiment in all cases: log2 ratio of Biotin-Ahx-Ub-VS probe labelling (fragment/DMSO); higher = less target engagement (more negative = stronger competition), active = hit call of the paper (q ≤ 0.05, log2 ratio ≤ -1)
Details in all cases: compound concentration: 200 uM; treatment time: 3 h
USP19 = target: T1, USP19 (UniProt O94966)
T1 sequence (whole entry): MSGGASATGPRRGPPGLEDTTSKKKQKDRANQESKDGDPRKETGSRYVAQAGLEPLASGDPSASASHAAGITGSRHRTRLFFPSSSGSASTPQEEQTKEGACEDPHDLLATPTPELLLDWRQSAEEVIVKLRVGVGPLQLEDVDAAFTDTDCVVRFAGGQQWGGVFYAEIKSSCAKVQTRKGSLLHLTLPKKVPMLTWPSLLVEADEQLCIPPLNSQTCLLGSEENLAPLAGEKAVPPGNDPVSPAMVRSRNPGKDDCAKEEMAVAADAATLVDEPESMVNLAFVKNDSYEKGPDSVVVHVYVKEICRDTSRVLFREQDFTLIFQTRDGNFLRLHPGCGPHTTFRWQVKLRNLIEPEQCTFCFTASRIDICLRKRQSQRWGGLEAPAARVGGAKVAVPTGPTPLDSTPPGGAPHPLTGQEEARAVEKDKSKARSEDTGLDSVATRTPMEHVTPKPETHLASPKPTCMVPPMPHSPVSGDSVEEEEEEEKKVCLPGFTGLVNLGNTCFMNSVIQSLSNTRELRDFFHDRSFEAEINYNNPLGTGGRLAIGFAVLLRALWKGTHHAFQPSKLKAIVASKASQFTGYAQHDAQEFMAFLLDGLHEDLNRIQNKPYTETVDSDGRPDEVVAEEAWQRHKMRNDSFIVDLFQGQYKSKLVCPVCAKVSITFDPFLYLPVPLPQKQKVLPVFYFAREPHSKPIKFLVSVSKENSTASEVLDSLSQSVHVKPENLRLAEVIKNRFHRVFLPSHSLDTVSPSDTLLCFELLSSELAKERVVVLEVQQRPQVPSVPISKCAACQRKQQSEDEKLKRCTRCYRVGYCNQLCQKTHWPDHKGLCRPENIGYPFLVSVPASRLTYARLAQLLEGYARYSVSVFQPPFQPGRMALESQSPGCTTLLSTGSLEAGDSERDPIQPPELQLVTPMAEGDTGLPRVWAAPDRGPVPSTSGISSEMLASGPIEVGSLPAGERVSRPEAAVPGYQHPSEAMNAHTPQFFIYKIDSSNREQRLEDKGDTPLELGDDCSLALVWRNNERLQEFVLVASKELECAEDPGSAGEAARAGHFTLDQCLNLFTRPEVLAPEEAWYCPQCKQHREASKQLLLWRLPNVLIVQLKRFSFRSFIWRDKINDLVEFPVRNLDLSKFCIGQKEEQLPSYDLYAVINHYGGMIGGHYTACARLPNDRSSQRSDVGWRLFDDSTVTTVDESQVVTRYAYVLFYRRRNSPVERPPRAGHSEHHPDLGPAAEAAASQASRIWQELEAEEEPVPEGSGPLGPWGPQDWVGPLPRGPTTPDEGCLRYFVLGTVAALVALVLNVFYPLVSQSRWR
In short: (§1)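 The table lists average log2 ratios of fragment over vehicle, from an unpaired t-test on global-median-normalised Spectronaut label-free quantities. Proteins with ≥2 unique peptides were used. Samples were HEK293T lysate (495 µg) treated in triplicate with fragment at 200 µM or vehicle for 3 h, then with Biotin-Ahx-Ub-VS (0.5 µM final) for 1 h, with labelled DUBs NeutrAvidin-enriched and run by diaPASEF LC-MS/MS.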

USP22 = target: T2, USP22 (UniProt Q9UPT9)
T2 sequence (whole entry): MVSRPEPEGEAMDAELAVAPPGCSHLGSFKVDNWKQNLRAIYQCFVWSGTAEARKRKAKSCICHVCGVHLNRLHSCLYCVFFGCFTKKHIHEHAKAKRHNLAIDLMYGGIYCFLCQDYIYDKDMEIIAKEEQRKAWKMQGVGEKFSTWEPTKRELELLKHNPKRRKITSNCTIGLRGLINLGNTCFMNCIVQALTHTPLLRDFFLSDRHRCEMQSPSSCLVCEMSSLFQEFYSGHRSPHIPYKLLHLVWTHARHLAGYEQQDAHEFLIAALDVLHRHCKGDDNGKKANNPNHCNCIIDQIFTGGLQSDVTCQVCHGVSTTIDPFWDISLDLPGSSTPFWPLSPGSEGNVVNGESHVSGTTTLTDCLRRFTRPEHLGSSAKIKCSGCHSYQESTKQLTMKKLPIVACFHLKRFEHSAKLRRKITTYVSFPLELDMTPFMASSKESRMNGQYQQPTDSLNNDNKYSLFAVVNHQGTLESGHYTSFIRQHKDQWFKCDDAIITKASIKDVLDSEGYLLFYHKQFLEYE
In short: as §1

USP24 = USP24 (UniProt Q9UPU5)
In short: as §1

USP25 = target: T3, USP25 (UniProt Q9UHP3)
T3 sequence (whole entry): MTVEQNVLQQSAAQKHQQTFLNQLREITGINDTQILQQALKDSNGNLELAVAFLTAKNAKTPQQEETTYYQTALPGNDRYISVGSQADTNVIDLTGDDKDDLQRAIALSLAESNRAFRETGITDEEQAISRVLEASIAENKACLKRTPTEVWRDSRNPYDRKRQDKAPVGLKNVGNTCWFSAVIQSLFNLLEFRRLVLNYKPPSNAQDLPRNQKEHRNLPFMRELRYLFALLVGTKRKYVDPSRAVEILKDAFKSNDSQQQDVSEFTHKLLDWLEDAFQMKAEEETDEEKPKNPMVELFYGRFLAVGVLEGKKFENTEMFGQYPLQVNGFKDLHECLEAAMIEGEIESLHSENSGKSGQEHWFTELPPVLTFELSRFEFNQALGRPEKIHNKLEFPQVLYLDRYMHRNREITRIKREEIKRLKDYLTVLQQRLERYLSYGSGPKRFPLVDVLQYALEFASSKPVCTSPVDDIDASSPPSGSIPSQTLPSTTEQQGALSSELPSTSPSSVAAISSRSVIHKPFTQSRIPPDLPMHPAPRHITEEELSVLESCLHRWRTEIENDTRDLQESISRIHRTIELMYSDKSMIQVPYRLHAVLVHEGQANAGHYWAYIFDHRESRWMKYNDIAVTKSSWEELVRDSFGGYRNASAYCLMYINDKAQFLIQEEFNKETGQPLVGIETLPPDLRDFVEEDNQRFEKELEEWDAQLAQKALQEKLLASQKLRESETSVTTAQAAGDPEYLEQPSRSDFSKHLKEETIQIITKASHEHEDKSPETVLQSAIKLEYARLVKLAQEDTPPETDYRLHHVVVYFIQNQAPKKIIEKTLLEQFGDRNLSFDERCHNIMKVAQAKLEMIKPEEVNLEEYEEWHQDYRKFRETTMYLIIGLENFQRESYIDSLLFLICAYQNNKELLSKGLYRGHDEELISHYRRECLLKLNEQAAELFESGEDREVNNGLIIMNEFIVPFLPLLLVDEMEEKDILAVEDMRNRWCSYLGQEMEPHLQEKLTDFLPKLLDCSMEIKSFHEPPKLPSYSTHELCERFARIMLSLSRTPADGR
In short: as §1

USP28 = target: T4, USP28 (UniProt Q96RU2)
T4 sequence (whole entry): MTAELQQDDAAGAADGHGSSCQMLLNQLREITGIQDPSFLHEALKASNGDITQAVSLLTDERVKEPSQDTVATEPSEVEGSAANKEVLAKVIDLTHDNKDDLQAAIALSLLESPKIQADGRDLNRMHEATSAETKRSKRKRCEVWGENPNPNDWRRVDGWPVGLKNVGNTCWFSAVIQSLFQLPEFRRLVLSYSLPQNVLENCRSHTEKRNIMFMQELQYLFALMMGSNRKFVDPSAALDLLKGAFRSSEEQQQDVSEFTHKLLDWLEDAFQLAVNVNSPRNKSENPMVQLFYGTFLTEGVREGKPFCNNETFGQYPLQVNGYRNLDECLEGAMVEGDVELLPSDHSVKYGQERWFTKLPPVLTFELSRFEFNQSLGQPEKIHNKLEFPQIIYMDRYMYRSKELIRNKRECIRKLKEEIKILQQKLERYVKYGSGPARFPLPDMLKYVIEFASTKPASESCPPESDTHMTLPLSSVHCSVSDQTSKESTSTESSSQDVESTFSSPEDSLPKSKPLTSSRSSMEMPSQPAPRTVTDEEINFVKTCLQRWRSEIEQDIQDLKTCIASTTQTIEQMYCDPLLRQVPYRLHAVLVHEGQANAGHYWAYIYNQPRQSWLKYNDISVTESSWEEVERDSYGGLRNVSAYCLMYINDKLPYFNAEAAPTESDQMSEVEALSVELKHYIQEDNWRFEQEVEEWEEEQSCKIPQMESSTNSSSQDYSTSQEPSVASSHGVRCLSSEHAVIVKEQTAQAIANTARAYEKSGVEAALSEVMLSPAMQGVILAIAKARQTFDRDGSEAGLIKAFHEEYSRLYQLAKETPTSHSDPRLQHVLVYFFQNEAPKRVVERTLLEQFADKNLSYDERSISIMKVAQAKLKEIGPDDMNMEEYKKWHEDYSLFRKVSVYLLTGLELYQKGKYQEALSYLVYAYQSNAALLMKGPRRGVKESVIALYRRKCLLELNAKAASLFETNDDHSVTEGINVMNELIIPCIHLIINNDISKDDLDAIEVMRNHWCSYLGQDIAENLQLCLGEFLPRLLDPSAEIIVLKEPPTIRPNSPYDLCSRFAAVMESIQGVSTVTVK
In short: as §1

Measured: log2 ratio of Biotin-Ahx-Ub-VS probe labelling

Sequence of USP24 (Q9UPU5 whole entry): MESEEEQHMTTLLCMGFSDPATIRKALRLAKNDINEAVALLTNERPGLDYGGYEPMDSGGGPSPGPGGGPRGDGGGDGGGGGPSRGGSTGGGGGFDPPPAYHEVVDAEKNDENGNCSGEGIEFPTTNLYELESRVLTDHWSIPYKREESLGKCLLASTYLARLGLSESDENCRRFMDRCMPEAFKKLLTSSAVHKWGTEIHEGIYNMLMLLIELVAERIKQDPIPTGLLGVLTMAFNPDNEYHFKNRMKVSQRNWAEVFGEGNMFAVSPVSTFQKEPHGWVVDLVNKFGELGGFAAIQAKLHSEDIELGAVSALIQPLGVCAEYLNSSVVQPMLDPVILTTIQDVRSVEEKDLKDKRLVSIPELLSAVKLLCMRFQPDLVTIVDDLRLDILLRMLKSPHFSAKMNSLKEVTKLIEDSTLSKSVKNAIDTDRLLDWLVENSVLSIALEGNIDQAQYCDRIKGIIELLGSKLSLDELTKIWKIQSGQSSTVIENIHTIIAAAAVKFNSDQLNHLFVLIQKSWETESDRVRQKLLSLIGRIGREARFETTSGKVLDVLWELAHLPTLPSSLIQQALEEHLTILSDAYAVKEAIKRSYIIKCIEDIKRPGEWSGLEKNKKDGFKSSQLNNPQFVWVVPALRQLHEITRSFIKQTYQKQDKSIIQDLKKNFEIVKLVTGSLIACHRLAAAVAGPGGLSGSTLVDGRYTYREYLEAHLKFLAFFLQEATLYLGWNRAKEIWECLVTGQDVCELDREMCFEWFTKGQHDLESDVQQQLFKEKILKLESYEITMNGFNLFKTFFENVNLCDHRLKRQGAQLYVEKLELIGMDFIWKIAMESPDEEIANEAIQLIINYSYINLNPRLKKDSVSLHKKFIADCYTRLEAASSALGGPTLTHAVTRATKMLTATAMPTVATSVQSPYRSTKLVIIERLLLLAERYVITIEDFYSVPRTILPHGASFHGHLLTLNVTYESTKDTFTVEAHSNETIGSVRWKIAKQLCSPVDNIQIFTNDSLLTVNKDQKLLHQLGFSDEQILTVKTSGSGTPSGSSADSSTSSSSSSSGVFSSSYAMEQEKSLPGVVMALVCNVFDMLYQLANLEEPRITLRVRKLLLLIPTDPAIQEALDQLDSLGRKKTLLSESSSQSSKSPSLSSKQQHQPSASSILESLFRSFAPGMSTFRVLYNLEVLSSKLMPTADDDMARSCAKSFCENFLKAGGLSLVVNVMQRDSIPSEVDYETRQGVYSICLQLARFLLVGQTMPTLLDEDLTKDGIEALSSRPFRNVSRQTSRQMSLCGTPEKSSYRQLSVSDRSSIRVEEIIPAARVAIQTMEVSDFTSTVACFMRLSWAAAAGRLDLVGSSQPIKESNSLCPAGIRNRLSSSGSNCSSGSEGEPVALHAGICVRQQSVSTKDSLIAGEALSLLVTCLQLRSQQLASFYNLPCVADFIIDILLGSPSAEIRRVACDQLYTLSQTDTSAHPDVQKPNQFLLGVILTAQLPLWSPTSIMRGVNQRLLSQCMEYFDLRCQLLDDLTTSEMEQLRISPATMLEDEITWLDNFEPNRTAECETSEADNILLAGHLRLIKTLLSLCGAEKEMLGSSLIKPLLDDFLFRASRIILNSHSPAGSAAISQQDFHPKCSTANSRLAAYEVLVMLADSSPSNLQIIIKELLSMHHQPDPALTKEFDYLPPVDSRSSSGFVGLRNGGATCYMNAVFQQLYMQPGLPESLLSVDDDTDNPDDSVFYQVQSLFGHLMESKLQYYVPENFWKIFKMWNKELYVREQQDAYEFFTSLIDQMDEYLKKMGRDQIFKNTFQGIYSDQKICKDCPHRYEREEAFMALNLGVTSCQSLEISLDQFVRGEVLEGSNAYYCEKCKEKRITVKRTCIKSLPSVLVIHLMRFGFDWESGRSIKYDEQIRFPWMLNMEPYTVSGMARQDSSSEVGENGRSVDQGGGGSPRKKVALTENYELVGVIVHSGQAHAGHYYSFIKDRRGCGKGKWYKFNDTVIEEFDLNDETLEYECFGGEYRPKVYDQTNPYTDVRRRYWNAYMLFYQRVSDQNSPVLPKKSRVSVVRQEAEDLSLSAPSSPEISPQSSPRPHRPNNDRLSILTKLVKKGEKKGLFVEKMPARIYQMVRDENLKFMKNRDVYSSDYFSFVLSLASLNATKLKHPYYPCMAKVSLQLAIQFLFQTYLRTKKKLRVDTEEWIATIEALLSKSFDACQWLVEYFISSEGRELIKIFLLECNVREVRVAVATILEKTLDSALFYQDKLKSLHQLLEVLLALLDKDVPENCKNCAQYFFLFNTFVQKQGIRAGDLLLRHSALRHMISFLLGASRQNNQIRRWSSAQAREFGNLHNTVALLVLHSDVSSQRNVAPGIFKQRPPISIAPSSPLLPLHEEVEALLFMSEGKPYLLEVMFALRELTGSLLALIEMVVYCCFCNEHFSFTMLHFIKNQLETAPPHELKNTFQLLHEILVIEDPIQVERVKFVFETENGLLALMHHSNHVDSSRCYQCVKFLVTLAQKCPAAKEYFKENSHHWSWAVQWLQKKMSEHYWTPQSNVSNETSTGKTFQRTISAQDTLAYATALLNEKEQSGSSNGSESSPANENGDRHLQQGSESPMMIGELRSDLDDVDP

Cl.O=C(CCl)NCc1ccnc(Oc2ccccc2F)c1
inactive: USP19 -0.111 | USP22 -0.353 | USP24 -0.349 | USP25 -0.678 | USP28 -0.558
